# High-throughput results from PubChem.
# Most compounds without a hit are left out; they make up all but 9.3% or so of the library.
# ELG1 DNA repair = blocks ELG1-dependent DNA repair in HEK293T cells | HEK293T ELG1-luciferase reporter, luminescence, 16 h; DNA damage induced by 5-fluorouridine | Potency, µM (top dose mostly 46.1 µM), for inactives: at the highest dose activity change, negative = inhibition, hits mostly inhibitors | actives 2.3% (n = 330,000) | AID 504467; note: % is set by controls: 0 for no effect and ±100 for the full control effect; nearly all actives have a fitted effect of over 55% in size
#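 HEK293T cells expressing luciferase-tagged ELG1 (2,000/well) received 5-Fluorouridine plus compound or DMSO for 16 hr at 37 °C. Luciferase was read by ONE-Glo luminescence after 30 min at room temperature.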
# FLuc modulator = counter-screen for miR-21 project: firefly luciferase inhibitors or activators | P08659 | purified FLuc, Km substrates, luminescence inhibition | Potency, µM (titrated, usually from 57.5 µM), for inactives: top-dose activity change, negative = inhibition, hits mostly inhibitors | actives 6.9% (n = 360,000) | AID 588342;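 note: plate controls were vehicle for no effect and reference inhibitor for full effect; nearly all actives have a fitted effect of over 55% in size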
# Target sequence (P08659 whole entry, looked up): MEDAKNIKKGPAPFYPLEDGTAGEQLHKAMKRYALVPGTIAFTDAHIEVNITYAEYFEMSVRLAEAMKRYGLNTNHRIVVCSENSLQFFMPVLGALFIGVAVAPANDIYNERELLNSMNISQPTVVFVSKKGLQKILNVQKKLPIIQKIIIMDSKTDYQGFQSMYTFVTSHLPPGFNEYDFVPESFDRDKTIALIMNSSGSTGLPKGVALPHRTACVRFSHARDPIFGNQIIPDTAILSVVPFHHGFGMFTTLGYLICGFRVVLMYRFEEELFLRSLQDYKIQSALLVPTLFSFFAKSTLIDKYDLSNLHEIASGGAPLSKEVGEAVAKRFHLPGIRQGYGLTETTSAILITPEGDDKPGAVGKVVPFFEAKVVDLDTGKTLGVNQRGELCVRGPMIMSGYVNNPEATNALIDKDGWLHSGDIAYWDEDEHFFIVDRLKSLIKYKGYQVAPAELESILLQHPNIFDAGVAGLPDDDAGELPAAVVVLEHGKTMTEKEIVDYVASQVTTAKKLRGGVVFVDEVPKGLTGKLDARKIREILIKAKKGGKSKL
#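 Purified P. pyralis luciferase (10nM final) with 10uM D-luciferin and 10uM ATP (Km levels) in 50mM Tris acetate pH 7.5, 10mM Mg acetate, 0.01% Tween-20, 0.05% BSA; qHTS 6-point titration, ~60 µM downward; luminescence read.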
# SMN2 splice enh = increases expression of the SMN2 splice variant | actives 2.8% (n = 210,000) | AID 1458 | HEK293 SMN2-luciferase splicing reporter, luminescence, 30-36 h | Potency, µM (series often up to 46.1 µM), for the others: at the top dose activity change, positive = activation, actives largely listed as activators; note: % of control where 0% means no effect; nearly all actives have a fitted effect of over 55% in size
#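 HEK293 cells carry an SMN2 […]–luciferase reporter in which exon 7 inclusion puts luciferase in frame. Cells were plated 10-12 h before compound addition, then incubated 30-36 h at 37C. ONE-Glo luminescence was read; sodium butyrate at 4.5 mM final served as control.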
# Rab9 prom act = activators of Rab9 promoter; actives 2.8% (n = 320,000); AID 485297; Huh7 Rab9 promoter-luciferase reporter, luminescence, 24 h; Potency, µM (top dose mostly 9.22 µM), for inactives: at the highest dose activation, negative = inhibition, actives largely listed as activators; note: % of control where 0% means no effect; nearly all actives have a fitted effect of over 60% in size
#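 Luminescence read-out: Huh7 cells stably expressing Rab9-luciferase, treated 24 h with compound at 37 °C, then lysed with luciferase reagent for 10 min at ambient before reading.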
# NPC1 prom act = NPC1 promoter activation; Potency, µM (top dose mostly 9.22 µM), inactives show top-dose activation, most hits filed as activators; Huh7 NPC1 promoter luciferase reporter, 24 h; actives 2.4% (n = 320,000); note: % of control where 0% means no effect; nearly all actives have a fitted effect of over 60% in size
#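 Luminescence from an NPC1 promoter-driven luciferase reporter in stably transfected Huh7 cells was measured after 24 h compound treatment at 37 °C, followed by 10 min ambient incubation with luciferase detection reagent.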
# ELG1 genotoxic = genotoxicity induction in ELG1-luciferase HEK293T cells; HEK293T ELG1-luciferase reporter, luminescence, 16 h; Potency, µM (series often up to 46 µM), inactives show at the top dose activity change, positive = activation, actives largely listed as activators; actives 1.3% (n = 330,000); note: % of control where 0% means no effect; nearly all actives have a fitted effect of over 60% in size
#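 HEK293T cells expressing luciferase-tagged ELG1 were treated with compound or DMSO for 16 hr at 37°C. Luciferase activity was then read after 30 min with ONE-Glo at room temperature; rising signal flags genetic stress.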
# * = called active by the depositor; ? = inconclusive; . = not tested or not shown; [ ] = dose if it differs, or a comment. Calls come from the whole dose curve; as a rule, active = well fitted curve in the direction sought with a large enough effect; inconclusive = small, poorly fitted or top-dose-only effect, or another doubt; inactive = no such curve, though single readings can be large; an effect the other way counts as inactive or inconclusive. Potency is the fitted concentration of half-maximal effect.
SMILES,ELG1 DNA repair,FLuc modulator,SMN2 splice enh,Rab9 prom act,NPC1 prom act,ELG1 genotoxic
CCOC(=O)c1ccc(-n2c(C)nc3ccc(Br)cc3c2=O)cc1,?,3%,.,-2%,0%,-7%
COc1ccc(C(CCN2CCOCC2)c2c(OC)cc(OC)c3ccc(=O)oc23)cc1 (configuration not stated),?,.,.,.,.,0%
CCc1nnc(NC(=O)CSc2nc3c([nH]c4ccccc43)c(=O)n2-c2ccc(OC)cc2)s1,.,5%,.,.,.,.
O=C1c2cccnc2C(O)N1Cc1ccc(F)cc1 (configuration not stated),15%,0%,2%,-3%,8%,1%
CN(Cc1ccccc1)C(=O)C1CCCN1S(=O)(=O)c1ccc(Cl)cc1 (configuration not stated),9%,6%,.,2%,-9%,-1%
Cc1[nH]n(C(N)=S)c(=O)c1N=Nc1ccc2ccccc2c1,?,3µM*,22µM*,4µM*,3.2µM*,18µM*
CC(C)Cn1nc(C(=O)Nc2cccc(S(=O)(=O)N3CCCC3)c2)c2ccccc2c1=O,21µM*,.,.,4%,0%,-3%
COc1ccc2nc(NCc3ccccc3)[nH]c2c1,?,15µM*,13µM*,?,17%,?
CCOc1ccccc1NC(=S)N1CCC(c2nc3ccccc3o2)CC1,-15%,1%,-9%,-7%,-2%,-3%
Cn1cccc1/C=N/NC(=O)CSc1nc2ccccc2[nH]1,19%,-19%,.,6%,0%,-1%
CCOC(=O)C1=C(C)NC(C)=C(C(=O)OCC)C1C(=O)OCC(=O)N1CCCCC1CC (configuration not stated),-8%,0%,21%,-5%,2%,0%
Cc1cc(C(F)F)n2ncc(C(=O)NCc3ccccc3)c2n1,-3%,-1%,7%,0%,4%,-1%
Cc1cc(C)n(-c2nc(NCC(C)O)c3c4c(sc3n2)CCCC4)n1 (configuration not stated),16µM*,?,-34%,6%,0%,-11%
Cc1ccc2c(c1)NC(=O)c1cccc([N+](=O)[O-])c1CO2,-2%,-1%,9%,9%,-2%,4%
Cc1c(C(=O)N2CCCC2)oc2c1-c1nn(CC(=O)NCc3ccccc3F)cc1CC2,.,-13%,.,.,.,.
CCCCOc1ccc(Nc2cc(Cl)ccc2C(=O)O)cn1,4%,-3%,.,10%,2%,-4%
CCn1c(SCC(=O)Nc2ccc3c(c2)oc2ccccc23)nnc1-c1ccc(N)cc1,-9%,2.7µM*,-13%,4%,-5%,-9%
COc1ccc(C2C(C(=O)c3cccs3)=C(O)C(=O)N2Cc2cccnc2)cc1OC (configuration not stated),?,19µM*,.,?,?,?
NS(=O)(=O)c1cc([N+](=O)[O-])ccc1NCc1cccnc1,4%,0%,.,0%,-3%,-1%
CCOC(=O)c1ccc(NC(=O)CSc2nnc(CNC(=O)c3ccc(OC)cc3)n2CC)cc1,.,15µM*,8%,.,.,.
CCc1ccc(NC(=O)Cn2cnc3c(=O)n(C)c(=O)n(C)c32)cc1,11%,-3%,-14%,-7%,-3%,-10%
O=C(Nc1ccccc1)c1ccc(NC2CCCCC2)c(S(=O)(=O)N2CCOCC2)c1,15µM*,-1%,-64%,15%,-2%,-6%
O=C(NCCc1ccc(Cl)cc1)c1ccc2nccnc2c1,?,11µM*,.,4µM*,2.2µM*,16%
O=C(COc1ccc2c3c(c(=O)oc2c1)CCC3)NCCCN1CCOCC1,?,2%,.,3%,-6%,7%
Nc1nc(-c2ccccc2)cc(N2CCCCC2)n1,-19%,4%,6%,-6%,-3%,2%
SMILES,ELG1 DNA repair,FLuc modulator,SMN2 splice enh,Rab9 prom act,NPC1 prom act,ELG1 genotoxic
Cc1ccccc1NC(=O)c1ccccc1NC(=O)c1ccccc1Cl,.,?,-12%,.,.,.
CC(/C=C/c1ccc2c(c1)OCO2)=N/NC(=O)c1cccnc1,16%,?,?,-1%,3%,-3%
Cc1cccc(-c2cc(NC(=O)c3ccccc3C)n(-c3ccccc3)n2)c1,.,11µM*,.,.,.,.
O=C(CSc1ncn[nH]1)Nc1nnc(-c2ccccc2)s1,?,21µM*,7%,?,19%,?
Cc1ccc(CNC(=O)Nc2ccccc2)n1C,?,19µM*,.,26%,17%,8%
CN(C)S(=O)(=O)c1ccc(Cl)c(C(=O)OCC(=O)NNC(=O)c2cccs2)c1,19%,2%,.,-2%,-2%,2%
Cc1nc2cc(OCc3cc(C(=O)NC(C)c4cnn(C)c4)no3)ccc2s1 (configuration not stated),6%,17µM*,.,27%,12%,-4%
Cc1ccc2oc(-c3cccc(N)c3)nc2c1,?,0.76µM*,.,0.63µM*,1µM*,2.3µM*
CC(=Nc1ccc(O)cc1)c1sc2ccccc2c1O,?,2.4µM*,10µM*,1.1µM*,1.8µM*,4.6µM*
CCN(CC)C(=O)CSc1ncnc2sc(-c3ccccc3)cc12,?,11µM*,-10%,2.8µM*,?,?
CCNC(=O)c1ccc(CSc2ccc(Cl)cc2)cc1,?,-16%,-18%,-2%,3%,-3%
OCCCNc1ncnc2c1cnn2-c1ccc(Cl)cc1,?,1.9µM*,.,0.28µM*,0.2µM*,?
Cc1ccc(NC(=O)Cn2c(/C=C/c3ccccc3)nc3ccccc32)cc1C,17%,?,18%,2%,2%,?
O=C(NNC1=NS(=O)(=O)c2ccccc21)c1ccccc1Cl,?,17µM*,.,-9%,4%,6%
CCOc1ncccc1C(=O)OCC(=O)c1ccc(C)c(C)c1,8%,11µM*,?,?,?,9%
Cc1nc2nc[nH]n2c(=O)c1NC(=O)CCc1ccccc1,1%,-1%,-39%,3%,1%,-2%
O=C(O)C1Cc2ccccc2CN1C(=O)c1ccccc1 (configuration not stated),8%,0%,1%,-8%,-2%,-2%
CC(=O)NCCNC(=O)c1ccc(CSc2ccc(Cl)cc2)cc1,?,?,13µM*,2.8µM*,2.8µM*,?
CC(C)c1ccc2oc(-c3ccc(NC(=O)c4ncn[nH]4)cc3)nc2c1,?,1.5µM*,?,?,?,9.2µM*
